Assay [1] is described as follows: Counterscreen for APE1 Inhibitors: Fluorescent Dye Displacement Validation Assay (AID 1707).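 Further: plate controls were ThO with dsDNA and no compound for no effect and ThO without dsDNA for full effect.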 Put shortly:
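Reaction mixture of 250 nM Thiazole Orange and 50 nM double-stranded abasic-site DNA was dispensed, compounds were pin-transferred, and fluorescence was read at endpoint (480 nm ex, 540 nm em). Reduced fluorescence indicated dye displacement by DNA binding.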
(A counterscreen serves to expose hits that act by an unwanted route or on another target.)

The target of assay [2] is Endonuclease 4 (Escherichia coli (strain K12)) (UniProt P0A6C1). Briefly: Counterscreen for APE1 Inhibitors: qHTS Validation Assay for Inhibitors of Endonuclease IV (AID 1708). Further: on the % scale 0 is the no-effect control and ±100 the full control effect. The method, boiled down: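 Enzyme (2 nM) + compound, 15 min RT; add 50 nM TAMRA/BHQ-2 THF-site dsDNA; kinetic read ex525/em598, 3 reads/60 s; activity = read 3 − read 1. Buffer Tris pH 7.5, 50 mM NaCl, 2 mM MgCl2, DTT, Tween-20.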

The nature of assay [3]: qHTS for differential inhibitors of proliferation of Plasmodium falciparum line GB4 (AID 1816).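 Further: potency means the concentration at half of the fitted maximal effect; parasite growth measured after 72 h incubation.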 The following applies: Potency: Plasmodium falciparum GB4 proliferation inhibition.
Assay [4] in a line: qHTS for differential inhibitors of proliferation of Plasmodium falciparum line 3D7 (AID 1876). Further: potency means the concentration at half of the fitted maximal effect. For orientation: qHTS replaces the single test concentration by a dilution series.
Assay [5] in a line: qHTS for differential inhibitors of proliferation of Plasmodium falciparum line Dd2 (AID 1882). Further: nearly all actives have a fitted effect of over 65% in size. Further: potency means the concentration at half of the fitted maximal effect.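 On activity change, negative = inhibition: plate controls were DMSO vehicle for no effect and 0.29 µM artemisinin for full effect.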 The following applies: Potency: Plasmodium falciparum Dd2 proliferation inhibition. Put shortly:
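SYBR Green DNA fluorescence (ex 485, em 535 nm) after overnight lysis quantifies parasite growth; compound exposure lasted 72 h at 37 C on infected red cells at 2.5% hematocrit, 0.3% parasitemia (final). Artemisinin 0.29 uM and vehicle wells define normalization.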

The target in assay [6] is Ferritin light chain (Equus caballus) (UniProt P02791). As to the kind of experiment: qHTS Validation Assay for Identification of Novel General Anesthetics (AID 2323). Further: on the % scale 0 is the no-effect control and ±100 the full control effect. The method, boiled down: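 Apoferritin from horse spleen (10 uM) was mixed with 1-aminoanthracene at 50% saturation in PBS, then compounds were added. After 10 min at room temperature, fluorescence was read (ex 380 nm, em 535 nm) and normalized to free-probe and complex controls.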
Sequence of Ferritin light chain (Equus caballus) (P02791 2-175 limits assumed): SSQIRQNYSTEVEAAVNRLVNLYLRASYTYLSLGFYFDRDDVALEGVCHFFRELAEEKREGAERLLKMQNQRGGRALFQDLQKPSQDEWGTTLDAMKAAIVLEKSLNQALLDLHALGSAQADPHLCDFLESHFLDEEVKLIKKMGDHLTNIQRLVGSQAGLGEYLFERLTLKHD

Assay [7] addresses ATP-dependent DNA helicase Q1 (Homo sapiens) (UniProt P46063). Briefly: qHTS Validation Assay for Inhibitors of RecQ-Like Dna Helicase 1 (RECQ1) (AID 2353).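 Further: plate controls were DMSO vehicle for no effect and enzyme-free control for full effect.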 Put shortly: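 RECQ1T1 50 nM; forked duplex (20 bp + 30-nt ss tails) 200 nM, ATP 2 mM final; pH 8.0, 2 mM MgCl2, 2.5 ug/ml poly(dI-dC); 15 min compound preincubation; discontinuous kinetic read over 2 h at RT.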
Assay [8] is described as follows: Quantitative high throughput screen for delayed death inhibitors of the malarial parasite plastid, 96 hour incubation (AID 488745). Further: potency means the concentration at half of the fitted maximal effect; nearly all actives have a fitted effect of over 70% in size. Put shortly: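 Decreased firefly luciferase luminescence indicates inhibited growth of reporter-integrated P. falciparum after two generations (96 h, 37 C, 5% CO2). Infected erythrocytes at 0.1% parasitemia, 2% hematocrit, in Albumax-supplemented RPMI 1640.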

Assay [9] has as its target Thyrotropin receptor (Homo sapiens) (UniProt P16473). As to the kind of experiment: qHTS Assay for Antagonists of the Thyroid Stimulating Hormone Receptor (AID 488980). Further: 0% is about no effect. The method, boiled down: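 Cells expressing human TSHR (HEK293) are dispensed in HBSS/HEPES containing 70 uM RO 20-1724, compound is added, then TSH at EC80 (4 nM final). Antibody in lysis buffer follows, 30 minutes at room temperature before HTRF detection.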

For assay [10], the target named is Thyrotropin-releasing hormone receptor (Homo sapiens) (UniProt P34981). As to the kind of experiment: qHTS for Small Molecule Agonists and Allosteric Enhancers of Human TRH Receptor: Validation Screen for Agonists (AID 493127;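 active means calcium activation more than 3 SD above the typical response in the agonist read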;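 further: intracellular calcium rise by fluo-8 fluorescence before TRH EC20 addition; 0% is about no effect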). As to conditions: TRH receptor agonist cell assay; at 2 µM; stronger effect = higher value. Put shortly: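 Compound-evoked intracellular calcium release in fluo-8-loaded TRHR cells, read kinetically on FDSS (Ex 480/Em 530, 1 s/cycle) after 23 nL pintool transfer. Agonist phase preceded 10 nM TRH EC20 addition.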
Sequence of Thyrotropin-releasing hormone receptor (Homo sapiens) (P34981 whole entry, looked up): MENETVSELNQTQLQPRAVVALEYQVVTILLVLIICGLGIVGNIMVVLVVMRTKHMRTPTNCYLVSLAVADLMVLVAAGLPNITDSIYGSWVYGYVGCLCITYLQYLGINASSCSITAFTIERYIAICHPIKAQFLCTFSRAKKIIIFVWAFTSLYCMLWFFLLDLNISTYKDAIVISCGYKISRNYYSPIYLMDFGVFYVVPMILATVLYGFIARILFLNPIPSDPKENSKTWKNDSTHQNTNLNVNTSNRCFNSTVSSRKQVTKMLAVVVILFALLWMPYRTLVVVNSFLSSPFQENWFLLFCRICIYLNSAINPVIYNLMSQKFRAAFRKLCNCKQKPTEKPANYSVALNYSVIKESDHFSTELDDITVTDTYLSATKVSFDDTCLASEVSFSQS

Assay [11] deals with Galactokinase (Homo sapiens) (UniProt P51570). Briefly: qHTS Validation Assay for Inhibitors of Human Galactokinase (GALK) (AID 493189). Further: 0% is about no effect. Put shortly:
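Compounds were pin-transferred into ATP buffer, then GALK-galactose mix was added (final 5 nM enzyme, 100 uM galactose, 35 uM ATP). After 1 h at room temperature, remaining ATP was measured luminescently.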

A short description of assay [12]: Validation screen for small molecules that induce DNA re-replication in SW480 colon adenocarcinoma cells (AID 504364). Further: 0% is about no effect. The method, boiled down: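 Image-based DNA content read-out: Hoechst stain 40 min, total nuclear fluorescence intensity (ex 405 nm, em 500-530 nm) after 48 h compound exposure of 250 SW480 cells/well at 37 C, 5% CO2, versus DMSO vehicle.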
Assay [13] concerns the target Voltage-gated inwardly rectifying potassium channel KCNH2 (Homo sapiens) (UniProt Q12809). Briefly: qHTS Assay for Small Molecule Inhibitors of the Human hERG Channel Activity (AID 588834).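 Further: U2OS cells transduced with hERG by BacMam; top concentration of the series differs between compounds; on the % scale 0 is the no-effect control and ±100 the full control effect; lower thallium flux fluorescence means stronger hERG block; nearly all actives have a fitted effect of over 50% in size.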 Put shortly: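 Cells were infected with hERG-BacMam virus for 4 hrs at room temperature, grown overnight, then seeded at 2000/well. After dye loading and roughly 10 min compound treatment, thallium influx was triggered and fluorescence recorded.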

A short description of assay [14]: qHTS for differential inhibitors of proliferation of Plasmodium falciparum line W2 (AID 1883).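 Further: potency means the concentration at half of the fitted maximal effect; parasites grown with compound for 72 h before lysis and staining.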 As to conditions: Potency: Plasmodium falciparum W2 proliferation inhibition.
Assay [15] deals with RecQ-like DNA helicase BLM (Homo sapiens) (UniProt P54132). Briefly: qHTS Validation Assay for Inhibitors of Bloom's syndrome helicase (BLM) (AID 2364). Further: potency means the concentration at half of the fitted maximal effect.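 On activity change, negative = inhibition: plate controls were DMSO vehicle for no effect and enzyme-free control for full effect.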 Put shortly: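 BLM 50 nM in 25 mM Tris-HCl pH 8.0, 5 mM NaCl, 2 mM MgCl2, 1 mM DTT, 0.01% Tween-20, 2.5 ug/ml poly(dI-dC); 15 min cpd preinc, RT. Start: 200 nM forked DNA + 2 mM ATP (final). TAMRA read, 2 reads 2 h apart.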
Sequence of RecQ-like DNA helicase BLM (Homo sapiens) (P54132 whole entry, looked up): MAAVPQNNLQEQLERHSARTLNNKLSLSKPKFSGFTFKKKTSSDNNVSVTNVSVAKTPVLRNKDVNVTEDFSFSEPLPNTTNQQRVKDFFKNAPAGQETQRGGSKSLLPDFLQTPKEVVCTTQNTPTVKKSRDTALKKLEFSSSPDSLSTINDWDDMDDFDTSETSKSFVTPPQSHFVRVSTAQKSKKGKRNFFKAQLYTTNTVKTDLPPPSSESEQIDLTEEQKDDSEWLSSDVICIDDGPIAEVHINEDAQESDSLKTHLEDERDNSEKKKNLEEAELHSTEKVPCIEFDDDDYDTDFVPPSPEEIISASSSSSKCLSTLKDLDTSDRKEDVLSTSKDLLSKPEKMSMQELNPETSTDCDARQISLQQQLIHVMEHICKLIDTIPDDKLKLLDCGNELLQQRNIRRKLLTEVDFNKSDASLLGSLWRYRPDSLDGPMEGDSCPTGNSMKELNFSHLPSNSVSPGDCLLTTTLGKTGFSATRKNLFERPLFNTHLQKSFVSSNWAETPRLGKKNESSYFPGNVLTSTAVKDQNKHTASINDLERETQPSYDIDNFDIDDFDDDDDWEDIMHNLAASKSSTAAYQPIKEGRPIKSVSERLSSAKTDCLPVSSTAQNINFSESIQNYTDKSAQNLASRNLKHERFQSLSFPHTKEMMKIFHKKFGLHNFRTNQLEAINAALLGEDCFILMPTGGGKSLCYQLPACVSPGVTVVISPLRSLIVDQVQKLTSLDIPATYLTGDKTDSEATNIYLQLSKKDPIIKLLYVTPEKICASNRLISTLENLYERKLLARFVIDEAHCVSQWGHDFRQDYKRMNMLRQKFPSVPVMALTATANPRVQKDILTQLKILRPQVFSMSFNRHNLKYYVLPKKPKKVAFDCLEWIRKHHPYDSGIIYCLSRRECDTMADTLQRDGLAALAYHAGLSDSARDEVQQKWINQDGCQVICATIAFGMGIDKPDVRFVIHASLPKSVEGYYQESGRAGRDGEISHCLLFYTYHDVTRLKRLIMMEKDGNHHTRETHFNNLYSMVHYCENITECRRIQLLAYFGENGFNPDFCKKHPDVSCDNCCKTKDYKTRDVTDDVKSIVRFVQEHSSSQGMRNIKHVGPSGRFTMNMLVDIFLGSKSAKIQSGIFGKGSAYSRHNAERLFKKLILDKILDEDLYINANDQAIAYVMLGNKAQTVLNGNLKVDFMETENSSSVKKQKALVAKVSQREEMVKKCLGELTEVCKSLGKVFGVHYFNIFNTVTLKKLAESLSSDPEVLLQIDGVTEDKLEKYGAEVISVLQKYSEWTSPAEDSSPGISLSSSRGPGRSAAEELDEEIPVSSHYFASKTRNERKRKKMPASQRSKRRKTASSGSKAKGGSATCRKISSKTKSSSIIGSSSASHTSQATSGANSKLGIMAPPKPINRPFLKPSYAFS

Assay [16] is described as follows: Validation screen for small molecules that induce DNA re-replication in MCF 10A normal breast cells (AID 463097). Further: 0% is about no effect; nearly all actives have a fitted effect of over 60% in size. The method, boiled down:
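DNA re-replication was detected as a rise in nuclei with elevated Hoechst fluorescence after a 48 hr compound exposure of MCF 10A cells at 37 C.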

Assay [17] deals with M-phase phosphoprotein 8 (Homo sapiens) (UniProt Q99549). Briefly: qHTS Validation Assay for Inhibitors for MPP8 Chromodomain Interactions with Methylated Histone Tails (AID 488949). Further: nearly all actives have a fitted effect of over 55% in size. Further: potency means the concentration at half of the fitted maximal effect.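 On activity change, negative = inhibition: AlphaScreen signal from MPP8 chromodomain bound to biotinylated H3K9me3 peptide; top concentration of the series differs between compounds; on the % scale 0 is the no-effect control and ±100 the full control effect.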 Put shortly:
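Disruption of the preformed MPP8–trimethyl-H3K9 peptide complex (both 50 nM, 30 min, RT) is measured after 30 min compound exposure, using AlphaScreen proximity beads; aurintricarboxylic acid titration serves as plate control.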

Assay [18] deals with Catechol O-methyltransferase (Homo sapiens) (UniProt P21964). Briefly: Confirmatory Screen for Target Class Profiling of Small Molecule Inhibitors of Methyltransferases (AID 1745852; calls by dose curve; further: potency means the concentration at half of the fitted maximal effect; on activity change, negative = inhibition: on the % scale 0 is the no-effect control and ±100 the full control effect). As to conditions: MTase-Glo luminescence, SAH detection, recombinant enzyme; measured here: COMT max response; stronger effect = lower value.
Sequence of Catechol O-methyltransferase (Homo sapiens) (P21964 whole entry, looked up): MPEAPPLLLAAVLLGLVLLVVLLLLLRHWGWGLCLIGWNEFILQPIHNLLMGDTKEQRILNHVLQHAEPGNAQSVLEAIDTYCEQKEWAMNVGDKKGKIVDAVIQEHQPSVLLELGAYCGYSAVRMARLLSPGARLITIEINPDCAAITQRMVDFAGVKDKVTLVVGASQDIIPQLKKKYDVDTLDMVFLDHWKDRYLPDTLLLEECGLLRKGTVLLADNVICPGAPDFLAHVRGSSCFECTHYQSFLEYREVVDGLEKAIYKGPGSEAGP
Assay [19] concerns the target Guanidinoacetate N-methyltransferase (Homo sapiens) (UniProt Q14353). The assay is described as above. The following applies: activity change, negative = inhibition: at 57.3 µM (top of the series) unless noted.
Assay [20] concerns the target Nicotinamide N-methyltransferase (Homo sapiens) (UniProt P40261). The description is as above. The following applies: MTase-Glo luminescence, SAH detection, recombinant enzyme; measured here: NNMT max response; stronger effect = lower value.
For assay [21], the target named is Phenylethanolamine N-methyltransferase (Homo sapiens) (UniProt P11086). The description is as above. As to conditions: MTase-Glo luminescence, SAH detection, recombinant enzyme; measured here: PNMT max response; stronger effect = lower value.
Sequence of Phenylethanolamine N-methyltransferase (Homo sapiens) (P11086 whole entry, looked up): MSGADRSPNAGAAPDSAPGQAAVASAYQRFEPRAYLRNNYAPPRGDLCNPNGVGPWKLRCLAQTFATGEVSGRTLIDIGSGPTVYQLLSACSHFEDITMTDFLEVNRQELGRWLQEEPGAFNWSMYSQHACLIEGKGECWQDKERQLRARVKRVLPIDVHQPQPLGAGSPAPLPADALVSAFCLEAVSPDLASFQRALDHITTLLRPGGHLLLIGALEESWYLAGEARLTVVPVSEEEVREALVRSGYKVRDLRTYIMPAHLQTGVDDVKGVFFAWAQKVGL
Assay [22] is described as follows: qHTS for differential inhibitors of proliferation of Plasmodium falciparum line 7G8 (AID 1815).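 Further: potency means the concentration at half of the fitted maximal effect; parasite growth measured after three days of incubation.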
A short description of assay [23]: qHTS for differential inhibitors of proliferation of Plasmodium falciparum line D10 (AID 1877).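 Further: potency means the concentration at half of the fitted maximal effect; parasites grown with compound for 72 h before DNA staining.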
A short description of assay [24]: qHTS for differential inhibitors of proliferation of Plasmodium falciparum line HB3 (AID 1886).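 Further: potency means the concentration at half of the fitted maximal effect; parasites grown with compound for 72 h before SYBR Green readout.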 As to conditions: Potency: Plasmodium falciparum HB3 proliferation inhibition.
Assay [25] in a line: qHTS Assay for Modulators of Human Peripheral Myelin Protein 22 (PMP22) Expression/Activity (AID 1967; active means well fitted curve in the direction sought with a large enough effect in the signal ratio; the % refers to the signal ratio;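 further: 0% = untreated cells and 100% end not stated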). Put shortly:
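Quantitative HTS in a mouse Schwann cell line expressing dual click beetle luciferases: Pmp22 promoter (green) and control EF-alpha promoter (red). After 24h treatment, corrected green/red signal ratio gave %Activity relative to untreated cells.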

Assay [26] can be described thus: Quantitative high throughput screen for delayed death inhibitors of the malarial parasite plastid, 48 hour incubation (AID 488752). Further: potency means the concentration at half of the fitted maximal effect; nearly all actives have a fitted effect of over 65% in size. Put shortly:
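One-generation (48 h) growth assay: a decrease in luciferase signal from an integrated reporter in P. falciparum-infected red cells (0.1% parasitemia, 2% hematocrit) after compound exposure at 37 C indicates parasite inhibition.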

Records with an inconclusive call do not appear. Calls of active or inactive are those of the source. Unless noted, the call rests on the fitted dose curve; in most records, active means well fitted curve in the direction sought with a large enough effect; inconclusive means small, poorly fitted or top-dose-only effect, or another doubt; inactive means no such curve, though single readings can be large; an effect the other way counts as inactive or inconclusive.

Sequence of Galactokinase (Homo sapiens) (P51570 whole entry, looked up): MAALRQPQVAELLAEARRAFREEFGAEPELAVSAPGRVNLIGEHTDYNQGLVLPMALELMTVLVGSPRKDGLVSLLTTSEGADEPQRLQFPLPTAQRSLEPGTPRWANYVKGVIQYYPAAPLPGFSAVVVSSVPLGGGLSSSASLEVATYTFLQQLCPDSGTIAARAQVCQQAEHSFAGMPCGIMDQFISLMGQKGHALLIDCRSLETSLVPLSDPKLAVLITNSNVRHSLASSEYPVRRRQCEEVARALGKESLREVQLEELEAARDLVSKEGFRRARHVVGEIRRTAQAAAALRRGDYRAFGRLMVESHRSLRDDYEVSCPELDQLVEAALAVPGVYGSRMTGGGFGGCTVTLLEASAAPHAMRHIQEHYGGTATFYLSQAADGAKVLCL
Sequence of ATP-dependent DNA helicase Q1 (Homo sapiens) (P46063 whole entry, looked up): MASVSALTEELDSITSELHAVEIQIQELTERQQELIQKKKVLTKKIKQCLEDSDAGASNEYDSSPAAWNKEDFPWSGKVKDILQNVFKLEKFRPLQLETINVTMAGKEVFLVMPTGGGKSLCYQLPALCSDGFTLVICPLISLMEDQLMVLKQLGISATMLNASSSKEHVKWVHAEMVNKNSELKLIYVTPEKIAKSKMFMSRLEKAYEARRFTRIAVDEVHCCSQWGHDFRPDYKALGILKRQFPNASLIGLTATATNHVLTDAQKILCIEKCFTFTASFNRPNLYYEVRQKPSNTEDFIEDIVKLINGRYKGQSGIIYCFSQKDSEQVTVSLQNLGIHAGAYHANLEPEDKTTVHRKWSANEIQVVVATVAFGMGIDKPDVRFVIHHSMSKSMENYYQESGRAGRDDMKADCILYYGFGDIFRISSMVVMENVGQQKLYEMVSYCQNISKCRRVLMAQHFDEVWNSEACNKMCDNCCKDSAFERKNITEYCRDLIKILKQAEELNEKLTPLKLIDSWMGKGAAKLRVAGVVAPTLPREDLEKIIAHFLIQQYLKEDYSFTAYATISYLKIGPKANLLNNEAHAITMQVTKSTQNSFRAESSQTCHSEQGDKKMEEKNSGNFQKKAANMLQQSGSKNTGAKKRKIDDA
Sequence of Thyrotropin receptor (Homo sapiens) (P16473 whole entry, looked up): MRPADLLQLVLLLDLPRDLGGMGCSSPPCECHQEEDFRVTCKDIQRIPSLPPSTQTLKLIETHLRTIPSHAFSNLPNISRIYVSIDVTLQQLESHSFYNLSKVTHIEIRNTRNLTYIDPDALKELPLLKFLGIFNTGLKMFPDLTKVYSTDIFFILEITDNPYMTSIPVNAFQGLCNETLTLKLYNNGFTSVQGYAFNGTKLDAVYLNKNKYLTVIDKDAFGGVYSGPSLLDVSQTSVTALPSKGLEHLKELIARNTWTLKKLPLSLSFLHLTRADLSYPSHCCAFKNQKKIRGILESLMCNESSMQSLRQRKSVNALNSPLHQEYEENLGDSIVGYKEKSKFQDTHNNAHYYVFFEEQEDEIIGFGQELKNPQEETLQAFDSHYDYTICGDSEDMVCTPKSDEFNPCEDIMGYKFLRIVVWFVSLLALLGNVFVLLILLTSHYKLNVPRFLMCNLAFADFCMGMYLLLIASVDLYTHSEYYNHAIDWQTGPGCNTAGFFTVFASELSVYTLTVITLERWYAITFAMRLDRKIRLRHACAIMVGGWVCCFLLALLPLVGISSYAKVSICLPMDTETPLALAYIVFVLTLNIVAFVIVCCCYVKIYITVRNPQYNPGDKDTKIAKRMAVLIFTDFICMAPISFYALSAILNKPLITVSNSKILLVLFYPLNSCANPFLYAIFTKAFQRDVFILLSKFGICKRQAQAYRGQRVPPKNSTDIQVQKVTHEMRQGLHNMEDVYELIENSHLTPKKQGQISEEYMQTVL
Sequence of Nicotinamide N-methyltransferase (Homo sapiens) (P40261 whole entry, looked up): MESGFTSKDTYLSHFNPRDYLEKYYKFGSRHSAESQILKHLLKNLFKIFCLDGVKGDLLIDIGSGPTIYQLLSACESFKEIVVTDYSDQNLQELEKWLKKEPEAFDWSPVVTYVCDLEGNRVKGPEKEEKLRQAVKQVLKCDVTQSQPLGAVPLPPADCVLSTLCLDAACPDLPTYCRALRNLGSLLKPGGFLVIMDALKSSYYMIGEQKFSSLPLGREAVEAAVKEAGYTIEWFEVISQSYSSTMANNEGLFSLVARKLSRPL

As for `Nc1nc(Cl)nc2c1ncn2[C@@H]1O[C@H](CO)[C@H](O)[C@H]1O`, the outcome in assay [1], in assay [6], in assay [7], in assay [9] and in [11] was “inactive” throughout. The Potency entry in assay [2], in assay [5], in assay [12] and in assay [13] was “inactive” throughout. Also, the Potency was 11.2 µM (active) in [3], 7.08 µM (active) in assay [4] and 5.22 µM (active) in [8]. Further, the activation in assay [10] is 1.31% (inactive).
Consider `N#CC(Cc1ccc(O)c(O)c1)C(=O)N1CCc2ccccc21` (configuration not stated), for which the outcome in [1], in assay [7], in [9] and in assay [11] was “inactive” in each case. For the same molecule, the Potency result in assay [2] and in assay [16] was “inactive” throughout. Further, the Potency is 7.08 µM (active) in assay [3]; 3.55 µM (active) in assay [4]; 3.55 µM (active) in assay [14]; 25.1 µM (active) in [15]; 17.8 µM (active) in assay [17]. Also, the activation in assay [10] is 3.94% (inactive).
With `CCN1CCN(c2nc3c(S(=O)(=O)c4ccc(C)cc4)nnn3c3ccccc23)CC1`, the figures for the activity in assay [18], in [20] and in [21] were -6.68%, -16.7% and -10.8%, respectively. For the same molecule, in assay [19], the activity change, negative = inhibition is -2.1%.
For the molecule `Cc1oc(C(=O)O)cc1COc1ccc2c(-c3ccccc3)cc(=O)oc2c1C`, the results for the activity in assay [18], in assay [20] and in assay [21] were -34.8%, -43.8% and -32.8%, respectively. Moreover, the Potency in [19] is 27.1 µM (active).
`C[C@H]1c2cccc(O)c2C(O)=C2C(=O)[C@]3(O)C(O)=C(C(N)=O)C(=O)C(N(C)C)[C@@H]3[C@@H](O)C21` (some centres not stated): the outcome in assay [1], in assay [25], in [6], in assay [7] and in [11] was “inactive” throughout. The Potency result in assay [2], in assay [15], in assay [17] and in assay [13] was “inactive” in each case. Moreover, the Potency was 4.47 µM (active) in assay [22]; 8.91 µM (active) in assay [3]; 1 µM (active) in assay [4]; 11.2 µM (active) in assay [23]; 5.01 µM (active) in assay [5]; 1 µM (active) in [14]. Moreover, the figures for the Potency in assay [24], in [8] and in assay [26] were 6.31 µM (active), 0.37 µM (active) and 6.57 µM (active), respectively. For the same molecule, the activation in [10] is -0.125% (inactive).

The values are drawn from PubChem BioAssay (NCATS).
